Compound activity from PubChem BioAssay.
Sampled rows, rich in hits. Any-hit rate of the full collection: about 8.3%.
MCF10A rerep = induces DNA re-replication in MCF 10a normal breast cells. MCF 10A DNA re-replication, Hoechst nuclear intensity, 48 h. Potency, µM (highest dose often 46.1 µM), inactives show top-dose activity, positive = re-replication, actives largely listed as activators. 350,000 tested, 2.9% active; also: potency is read from the fitted curve at half-maximal effect; % of control where 0% means no effect; nearly all actives have a fitted effect of over 50% in size
BCR signal inh = blocks chronic active B-cell receptor signaling; 340,000 tested, 0.05% active; AID 493014; Potency, µM (highest dose often 46.1 µM), inactives show at the highest dose activity change, negative = inhibition, most hits filed as inhibitors; ABC-DLBCL IkBa-CBG/CBR reporter, luminescence ratio, 4 h; active = well fitted inhibition curve with a large enough effect in the signal ratio, with a control signal flat, not every such curve was filed as active; inconclusive = small, poorly fitted or top-dose-only effect, or effect the other way, or a change in a side signal; the % refers to the signal ratio;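 also: potency is read from the fitted curve at half-maximal effect; plate controls were basal doxycycline-induced cells for no effect and cells given 10 µM MG132 for full effect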
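Compounds up to 46 uM were incubated four hours with TMD8 cells whose green CBG68 luciferase is fused to IkappaBalpha; red CBR luminescence normalised the signal, and concentration-effect curves were fitted to fusion, red and ratio data.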
Giardia killer = kills Giardia lamblia. Giardia lamblia trophozoite viability. activity change, % at 7.66 µM, hits read low. 340,000 tested, 0.15% active. AID 540267; in the data active = activity change below about -80%; inconclusive = between about -30% and that limit;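 also: parasites exposed to compound for two days anaerobically before the ATP read; % is scaled to controls: 0 for no effect and ±100 for the full control effect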
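Luminescent ATP signal served as the viability read-out, measured 15-30 min after adding ATP detection reagent to trophozoites that had been incubated with compounds for 48 hrs at 37 deg C anaerobically at 100 cells/well.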
RORg inh = ROR gamma (mouse) transcription inhibition; Potency, µM (doses to about 53.6 µM), without a hit: top-dose activity change, negative = inhibition, usual class: inhibitors; 310,000 tested, 5.4% active; Drosophila S2 Gal4-RORgamma UAS-luciferase reporter, 20 h; AID 2551; also: potency is read from the fitted curve at half-maximal effect; % is scaled to controls: 0 for no effect and ±100 for the full control effect; nearly all actives have a fitted effect of over 60% in size
Target sequence (P51450 whole entry, looked up, the tested form may be a part): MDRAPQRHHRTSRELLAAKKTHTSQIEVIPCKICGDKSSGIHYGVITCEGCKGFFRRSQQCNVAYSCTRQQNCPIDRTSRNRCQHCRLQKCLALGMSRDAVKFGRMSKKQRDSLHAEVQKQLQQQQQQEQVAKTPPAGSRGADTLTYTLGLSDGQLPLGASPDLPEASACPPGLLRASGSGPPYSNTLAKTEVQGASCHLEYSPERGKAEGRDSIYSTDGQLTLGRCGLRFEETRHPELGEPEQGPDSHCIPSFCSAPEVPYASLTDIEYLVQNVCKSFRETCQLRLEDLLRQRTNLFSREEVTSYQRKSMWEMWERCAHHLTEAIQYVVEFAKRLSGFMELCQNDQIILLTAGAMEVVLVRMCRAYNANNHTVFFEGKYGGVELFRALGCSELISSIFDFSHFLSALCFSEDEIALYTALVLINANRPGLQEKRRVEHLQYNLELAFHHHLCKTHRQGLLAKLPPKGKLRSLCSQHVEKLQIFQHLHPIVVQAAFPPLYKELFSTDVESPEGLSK
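Luminescence from a UAS-regulated Photinus luciferase reporter in stably transfected Drosophila Schneider cells is measured; decreased signal marks ROR gamma inhibition. Fusion expression is induced by 700 uM copper sulfate for 20 hr.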
VP16 counter = counter-screen for ROR gamma inhibitors: Gal4-VP16 reporter; Drosophila S2 Gal4-VP16 UAS-luciferase, luminescence, 20 h; Potency, µM (highest dose often 53.6 µM), inactives show top-dose activity, negative = inhibition, usual class: inhibitors; 310,000 tested, 3.5% active;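 also: Gal4-VP16 expression switched on by copper sulfate through the metallothionein promoter; potency is read from the fitted curve at half-maximal effect; % is scaled to controls: 0 for no effect and ±100 for the full control effect; nearly all actives have a fitted effect of over 50% in size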
SW480 rerep = inducers of DNA re-replication in SW480 colon cancer cells; SW480 DNA re-replication, Hoechst DNA content imaging, 48 h; Potency, µM (highest dose often 46.1 µM), inactives show at the highest dose re-replication activation, actives largely listed as activators; 340,000 tested, 1.8% active; AID 624297; also: potency is read from the fitted curve at half-maximal effect; % of control where 0% means no effect; nearly all actives have a fitted effect of over 55% in size
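Image-based read-out: total Hoechst fluorescence of nuclei (405 nm excitation, 500-530 nm emission), with hits raising the fraction of high-intensity nuclei. SW480 colon cells incubated 48 hr with compounds at 37 C.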
* hit, by the source's call; ? = inconclusive; nt = not tested or not shown; [ ] = remark or other dose. Unless noted, calls follow the shape of the dose curve; as a rule, active = well fitted curve in the direction sought with a large enough effect; inconclusive = small, poorly fitted or top-dose-only effect, or another doubt; inactive = no such curve, though single readings can be large; an effect the other way counts as inactive or inconclusive.

SMILES	MCF10A rerep	BCR signal inh	Giardia killer	RORg inh	VP16 counter	SW480 rerep
COc1ccc(CN(C(=O)CSc2nnc(-c3ccc(F)cc3)o2)c2ccc(F)cc2)cc1	1%	-11%	8	26%	7%	0%
C=CCN(c1ccccc1)S(=O)(=O)c1ccc2c(c1)NC(=O)C(C)C(=O)N2 (centres undefined)	-1%	20%	6	-23%	-1%	1%
O=C(N/N=C/C1CC=CCC1)c1cc2ccccc2cc1O (centres undefined)	?	11%	10	10µM*	?	-4%
CC1(C(=O)NC2CCCCCCC2)CCC(=O)N1Cc1cccs1 (centres undefined)	-19%	-2%	2	30%	1%	-3%
Cn1c(CN2CCN(c3cccc(Cl)c3)CC2)nc2ccccc21	?	-1%	-14	?	?	21µM*
c1ccc2nc3c(cc2c1)CCCCC3	?	-14%	2	44%	-1%	18µM*
COC(=O)c1sccc1NC(=O)c1csc(C)c1	-11%	-2%	39	?	9%	22%
COC(=O)c1cn(NC(=O)c2cc([N+](=O)[O-])ccc2F)c(=O)c2ccccc12	4.6µM*	-2%	-11	-41%	4%	?
NC(=O)C1CCN(C(=O)CNC(=O)c2ccccc2)CC1	-1%	-2%	-29	-3%	0%	-2%
CCN1CCN(C(=O)c2ccc(-c3nc4ccccc4s3)s2)CC1	?	?	6	16%	0%	-16%
O=C(CN1C(=O)c2cccc([N+](=O)[O-])c2C1=O)NNC(=O)c1ccc(F)cc1	0%	5%	-5	nt	nt	-13%
CN(C(=S)NC(=O)Cc1ccccc1)c1ccccc1	0%	?	17	10µM*	?	-2%
COc1ccc(N(CC(=O)Nc2ccc3c(c2)OCCO3)S(=O)(=O)c2cccc(C)c2)cc1	-1%	1%	6	nt	nt	7%
CCc1ccc(NCc2nc3ccccc3c(=O)[nH]2)cc1	28%	-21%	-4	?	?	5%
N/C(=C\C(=O)c1cc(Cl)ccc1O)C(Cl)(Cl)Cl	12µM*	?	-18	4µM*	?	10µM*
COc1ccccc1C(=O)NCC(=O)N/N=C/c1cccc(Cl)c1	6%	?	-25	3%	-3%	11%
C=CCNC(=S)NCc1ccc(CNC(=S)NCC=C)cc1	13%	-9%	7	13%	-3%	-13%
COc1ccc(CCNC(=O)c2cccc(NS(=O)(=O)c3ccccc3F)c2)cc1OC	3%	?	-7	0%	16%	1%
COc1ccccc1N1CCN(c2nnc(-c3ccc(F)cc3)c3ccccc23)CC1	7%	5%	21	-7%	-11%	-4%
O=C(c1ccc(CS(=O)c2ccccc2Cl)o1)N1CCOCC1 (centres undefined)	-3%	2%	-2	-26%	-18%	-10%
COc1ccccc1CNC(=O)c1cccc(S(=O)(=O)N2CCCC2)c1	0%	-3%	9	nt	nt	2%
O=C(NCCC1=CCCCC1)c1ccc2c(c1)ncn2-c1ccc(F)c(F)c1	nt	11%	nt	nt	nt	nt
O=C(NCCc1ccccc1)C(c1cccs1)N(C(=O)CCl)c1ccc(Cl)cc1 (centres undefined)	12µM*	?	3	?	?	10µM*
Cc1c(Cl)cccc1NC(=S)/C(=C(\[O-])c1ccc(Cl)s1)[n+]1ccccc1	nt	-7%	-24	?	5.6µM*	14%
CCOC(=O)c1sc(NC(=O)Nc2ccccc2Cl)cc1C	?	?	-17	?	?	0%
SMILES	MCF10A rerep	BCR signal inh	Giardia killer	RORg inh	VP16 counter	SW480 rerep
NC(=O)C1CCN(c2nc(C3CC3)nc3c2nnn3Cc2ccccc2Cl)CC1	21µM*	2%	9	-16%	-15%	-2%
COc1ccccc1/C=N/NC(=O)c1ccc2c(c1)OCO2	4%	?	-17	?	-15%	2%
Cc1ccccc1N(Cc1cc(=O)[nH]c2ccccc12)C(=O)CCl	nt	?	nt	?	-27%	nt
CCC(C(=O)NCCCc1ccccc1)n1nc(C)c2c(C)n(-c3ccccc3)nc2c1=O (centres undefined)	3%	-5%	0	4%	0%	0%
CC(C)n1c(C(=O)OCC(=O)NCc2ccc3c(c2)OCO3)cc2sccc21	15µM*	?	-11	?	0%	8%
Cc1nccn1CC(=O)N/N=C/c1ccccc1O	?	?	?	4µM*	?	?
COc1ccc(NC(=S)c2ccc3ccccc3n2)cc1	-22%	?	-19	4µM*	13µM*	5%
CC1=CCCC(C)(C)C1/C=C/C(C)=N/NC(=O)c1ccncc1 (centres undefined)	0%	?	7	2.8µM*	?	-13%
COc1cccc(C(=O)/C=C/Nc2cc(C)ccc2O)c1	100%	?	-13	?	?	18µM*
O=C(Nc1ccc(NC(=O)c2ccccc2Cl)cc1)c1cccnc1	-5%	?	8	-10%	2%	1%
CN(C)c1ccc(-c2nc3cnccn3c2Nc2ccc3c(c2)OCCO3)cc1	18µM*	-17%	30	0%	-10%	-18%
Cc1cc(Cl)cc(C)c1OCCCCCn1ccnc1	?	-1%	1	?	18µM*	?
CC1CCCCC1NC(=O)CCCCCn1c(=S)[nH]c2ccccc2c1=O (centres undefined)	3%	-6%	0	16µM*	7%	1%[1.84 µM]
CC(C)CN(CCNC(=O)CCN1N=C(c2ccccc2)CCC1=O)CC(C)C	nt	-4%	nt	nt	nt	nt
OCCOCCN1CCN([C@@H](c2ccccc2)c2ccc(Cl)cc2)CC1	nt	nt	nt	-3%[16.9 µM]	14%[17 µM]	nt
CC(O)c1nc2ccccc2n1CCCCOc1ccccc1 (centres undefined)	21%	?	28	24%	29%	-24%
Cc1ccc(OCCOC(=O)Cn2nc(C)c([N+](=O)[O-])c2C)cc1	?	0%	1	4%	-13%	8%
